Source: PubChem
DRD3 antagonist = qHTS of D3 Dopamine Receptor Antagonist: qHTS; 2.5% of 360,000 active; max response, negative = inhibition, %; D3R cells, DiscoveRx beta-arrestin luminescence, antagonist mode; stronger effect = lower value; in the data active = max response below about -50%; inconclusive = no clear call, values can overlap the other calls
Target sequence (P35462 whole entry, looked up): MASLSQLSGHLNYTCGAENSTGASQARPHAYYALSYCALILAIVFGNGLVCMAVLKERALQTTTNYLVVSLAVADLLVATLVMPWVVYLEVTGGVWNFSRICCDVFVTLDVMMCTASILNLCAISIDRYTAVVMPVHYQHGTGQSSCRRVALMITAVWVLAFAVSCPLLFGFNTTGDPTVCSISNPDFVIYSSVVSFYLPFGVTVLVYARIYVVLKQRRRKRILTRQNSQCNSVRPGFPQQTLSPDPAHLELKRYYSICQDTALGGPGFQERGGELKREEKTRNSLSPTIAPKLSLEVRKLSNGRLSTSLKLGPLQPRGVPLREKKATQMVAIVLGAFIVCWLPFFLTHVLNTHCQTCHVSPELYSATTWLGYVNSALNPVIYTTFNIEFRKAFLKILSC
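Cells expressing the human receptor were seeded at 1500 cells/well, incubated overnight at 37 degrees C in 5% CO2, then exposed to library compounds with dopamine controls for 90 minutes at 37 degrees C before luminescent detection.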
D1 antagonist = Antagonist of Human D 1 Dopamine Receptor: qHTS | D(1A) dopamine receptor (Homo sapiens), P21728 | HEK293 TREx D1 cells, calcium flux, dopamine EC80; stronger effect = lower value | activity change, negative = inhibition, % at 10 µM | 3.2% of 360,000 active | AID 504652, 2011; in the data active = activity change below about -30%
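Tetracycline-induced HEK293 Trex D1 cells, force-coupled to calcium, dye-loaded; compounds added and read 180 s, then EC80 dopamine added and calcium flux tracked kinetically another 180 s.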
ERG Ets-DNA blk = qHTS for Small Molecule Inhibitors of the ERG Ets/DNA interaction | Potency, µM (doses to about 76.9 µM), hits mostly inhibitors | 0.028% of 370,000 active | fluorescence polarization, His-ERG Ets domain / labelled DNA | Transcriptional regulator ERG (Homo sapiens), P11308 | AID 624246, 2012; active = well fitted inhibition curve with a large enough effect in the polarisation, with a control signal flat; inconclusive = small, poorly fitted or top-dose-only effect, or effect the other way, or a change in a side signal; inactive = no such curve, though single readings can be large or run the other way; the % refers to the polarisation;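 note: polarization taken with two DNA probes labelled with fluorescein and Texas red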
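His-tagged ERG Ets domain (1 uM in the protein solution; 300mM KCl, 50mM Tris-HCl, 1mM EDTA, 1mM DTT, pH 7.5) received compound, then a probe mix of 5 nM fluorescein-DNA and 100nM Texas-615-DNA. Fluorescence polarization was read for both dyes.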
D1 ag = Allosteric Agonists of the Human D1 Dopamine Receptor: qHTS | D(1A) dopamine receptor (Homo sapiens), P21728 | HEK293 T-REx D1 cells, calcium flux, agonist mode | activation, % at 2 µM | 1% of 360,000 active | AID 504660, 2011; in the data active = activation above about 30%
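Agonism was scored from calcium flux recorded over 180 s (1 read/s) after pintool compound addition, following a 10-cycle baseline. Cells were inducible force-coupled HEK293 TREx D1, plated overnight at 30 C and loaded with no-wash calcium dye.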
D3 ag = qHTS of D3 Dopamine Receptor Agonist: qHTS; D3R DiscoveRx beta-arrestin cells, luminescence, 90 min; AID 652048, 2013; D(3) dopamine receptor (Homo sapiens), P35462; 0.58% of 410,000 active; max activation, %; in the data active = max activation above about 30%
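Agonist-mode cell screen: cells plated at 1500/well and incubated overnight at 37 °C, then exposed to library compounds for 90 min at 37 °C. Detection reagent was added for 30–60 min at room temperature, and luminescence was read.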
D1 PAM = Potentiators of Human D1 Dopamine Receptor: qHTS | D(1A) dopamine receptor (Homo sapiens), P21728 | HEK293 TREx D1 cells, calcium flux, dopamine EC20 potentiation | potentiation, % at 10 µM | 0.036% of 360,000 active | AID 504651, 2011; in the data active = potentiation above about 30%
Each line names hits and unclear results; the compound was inactive in the other large screens; ! = a repeat was not active. Most compounds without a hit are left out; they make up all but 6.1% or so of the library.

O=C(CN1CCOCC1)Nc1ccc(S(=O)(=O)N2CCCCCC2)cc1	D3 ag 31
NC(=O)N=Nc1c(O)[nH]c2c(Br)cc(Br)cc12	none (no result: DRD3 antagonist, ERG Ets-DNA blk, D3 ag)
CC1CCN(CCCNC(=O)c2ccc3c(=O)n(Cc4ccc(Cl)cc4)c(=S)[nH]c3c2)CC1	none
CSCC(C)N1CCC(n2nccc2NC(=O)CCc2ccccc2)CC1 (stereo unspecified)	none
Cc1cc(NC(=O)CNCC(c2ccccc2)N(C)C)c([N+](=O)[O-])cc1C (stereo unspecified)	DRD3 antagonist -53.8
CC(C)C(=O)N1CCN(c2ccc(NC(=O)c3ccc([N+](=O)[O-])o3)cc2Cl)CC1	DRD3 antagonist inconclusive, D1 antagonist -41
CC(Nc1ccccc1CO)C(=O)Nc1cccc(Cl)c1Cl (stereo unspecified)	D1 antagonist -61
C(=C\c1ccccc1)/CN1CCN(C(c2nnnn2C2CCCC2)C2CC2)CC1 (stereo unspecified)	DRD3 antagonist inconclusive (no result: D1 antagonist, ERG Ets-DNA blk, D1 ag, D1 PAM)
Cc1ccc(CNC(=O)c2cc(=O)c3cc(C)ccc3o2)cc1	D1 ag 60!
Cc1ccc(S(=O)(=O)Nc2cc3c(cc2C)n(C)c(=O)c(=O)n3C)c(C)c1	D1 antagonist -95 (no result: DRD3 antagonist)
O=C(Nc1ccc(F)c(Cl)c1)C1CC(=O)N(Cc2ccco2)C1 (stereo unspecified)	D1 antagonist -43
C/C=C/CSc1nc2c(c(=O)[nH]c(=O)n2C)n1CCC	none
COc1ccc(C(C)(O)c2nc(-c3ccc(N(C)C)cc3)cs2)cc1 (stereo unspecified)	none (no result: D1 antagonist, ERG Ets-DNA blk, D1 ag, D1 PAM)
CN1CCN(c2ccc(NC(=O)c3cccc(S(=O)(=O)N4CCCC4)c3)cc2)CC1	D1 antagonist -33.6
CCc1ccc(/C=N/NC(=O)c2nnn(-c3nonc3N)c2C(C)C)cc1	D1 ag 142
CSc1ccccc1NC(=O)N1CCC(CO)(CC2CCCCO2)CC1 (stereo unspecified)	none
CCN1CCN(C(=O)CCN2C(=O)COc3ccc(C)cc32)CC1	none
Cc1cnccc1NC(=O)c1cccs1	D1 antagonist -40.7
CCCN1CCC(N(CCc2ccccc2)Cc2ccccc2)CC1	DRD3 antagonist -97
O=C(NCCNC(=O)c1ccccc1O)c1ccccc1O	none
O=C(Nc1sc2c(c1C(=O)NCCO)CCCC2)c1ccco1	none
CCS(=O)(=O)c1ncc(Cl)c(C(=O)Nc2ccc(S(=O)(=O)N3CCC(C)CC3)cc2)n1	DRD3 antagonist -61, D1 antagonist -66
CC(=O)c1c(C)[nH]c(C(=O)N2c3ccccc3CC2C)c1C (stereo unspecified)	D1 antagonist -41.2
CCN(CC(=O)NCc1ccc(Cl)cc1)C(=O)/C=C/c1cc(OC)c(OC)c(OC)c1	none
Fc1ccc(C2CC(c3ccc(F)cc3)n3ncnc3N2)cc1 (stereo unspecified)	none
O=S(=O)(c1ccc2[nH]ccc2c1)N1CCCCCC1	D1 antagonist -30
O=C(Nc1ccc2c(c1)OCCO2)Nc1ccc2c(c1)OCO2	none
Cc1cccc(N2CCn3c2nc2c3c(=O)n(CCc3ccccc3)c(=O)n2C)c1	none (no result: DRD3 antagonist)
CCC(C)NCCOc1cc(C)cc(C)c1C (stereo unspecified)	DRD3 antagonist -69
CCCCC(CC)COC(=O)C(C#N)=C(c1ccccc1)c1ccccc1 (stereo unspecified)	DRD3 antagonist -74 (no result: D1 antagonist)
Cc1c(/C(O)=C2\C(=O)C(=O)N(CCCN(C)C)C2c2ccncc2)cnn1-c1ccccc1 (stereo unspecified)	none (no result: DRD3 antagonist, ERG Ets-DNA blk, D3 ag)
CCOC(=O)c1c(-c2ccc3ccccc3c2)csc1NC(=O)CCCC(=O)O	D1 antagonist -56
CCN(C(=O)CSc1nnc(-c2cccs2)o1)C1CCS(=O)(=O)C1 (stereo unspecified)	none
Cc1ccccc1Cc1c(C)nc2ncnn2c1C	none
Cc1cc(C)c(OCCCNCc2ccccc2)c(Br)c1	D1 ag 37
CCCCN1CC(c2nc3ccccc3n2CCCCOc2cc(C)cc(C)c2)CC1=O (stereo unspecified)	none (no result: DRD3 antagonist)
Cc1ccc([N+](=O)[O-])cc1NC(=O)Nc1onc(C)c1C	D1 antagonist -36
COC(=O)Nc1cc([N+](=O)[O-])ccc1OC	none
Cc1ccc(N2/C(=N/c3nc(C)cc(C)n3)NC(=O)CC2C(=O)O)cc1 (stereo unspecified)	none (no result: ERG Ets-DNA blk)
COc1ccc(/C=C2\C(=N)N3N=C(CC(=O)N4CCCCC4)SC3=NC2=O)cc1	none
CCN(CC)S(=O)(=O)c1ccc2nc(NC(=O)c3cccs3)sc2c1	DRD3 antagonist -56.3
Cc1cc(Cl)c(OCCCN2CCCCC2)c(Br)c1	none
Cc1ccccc1-c1nn2c(=O)cc(CN3CCN(C(=O)/C=C/c4ccccc4)CC3)nc2s1	D1 antagonist -32 (no result: DRD3 antagonist)
CC1(c2ccc(OC(F)F)cc2)NC(=O)N(CC(=O)Nc2ccc(Cl)cc2F)C1=O (stereo unspecified)	D1 ag 36.2
Cc1ccccc1C(=O)N1CCN(c2ccc(NC(=O)c3ccc([N+](=O)[O-])o3)cc2)CC1	DRD3 antagonist -72
CCOC(=O)C1=C(c2ccccc2)N=c2s/c(=C\c3cccc(O)c3)c(=O)n2C1c1cccs1 (stereo unspecified)	none (no result: ERG Ets-DNA blk)
O=C(CN1C(=O)NC2(CCCC2)C1=O)Nc1ccccc1N1CCCC1	none
C/C(O)=c1/ccc2cccc3nc(C)nc1c23	D1 ag 47.0 (no result: ERG Ets-DNA blk)
CCOc1ccc(NC(=O)c2c(NCc3cccs3)sc3c2CCCCC3)cc1	none (no result: DRD3 antagonist)
O=C(COC(=O)c1ccc([N+](=O)[O-])cc1)NC1CCCC1	D1 antagonist -45
CCCc1cc(-c2[nH]ncc2-c2ccc3c(c2)OCCCO3)c(O)cc1OC	D1 ag 36.6 (no result: DRD3 antagonist, ERG Ets-DNA blk, D3 ag)
CCCn1c(Sc2nc3c(c(=O)[nH]c(=O)n3C)n2CCC)nc2c1c(=O)[nH]c(=O)n2C	DRD3 antagonist -57.1
Nc1ccc2c3c(cccc13)C(=O)N(c1ccccc1)C2=O	D1 antagonist -41.9, ERG Ets-DNA blk 25.1µM, D1 ag 384.4
COc1ccccc1CNc1nc2nc3c(c(=O)n2[nH]1)CCC3	none
C=CCOC(=O)C1=C(C)NC(SCC(N)=O)=C(C#N)C1c1cccs1 (stereo unspecified)	D1 antagonist -45
